Active and inactive are the calls of the source. How the source made its calls: active means hit-call score of the fitted dose curve at least 0.9, where 1 is the maximum; inactive means score below 0.9.
Columns and labels:
Settings in all cases: mRNA level, 48 h; actives raise or lower the signal
[1] = read-out: Insulin-like growth factor-binding protein 1 (IGFBP1), IGFBP1 (gene 3484); test: LTEA_HepaRG_IGFBP1: Life Technologies and Expression Analysis (LTEA) Assay for Insulin-like growth factor-binding protein 1 (IGFBP1) using HepaRG (AID 2283508)
In short: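 Read-out is qRT-PCR transcript level normalized to three housekeeping genes, fitted in both directions against 0.5% DMSO. Differentiated HepaRG cells received eight half-log concentrations (top 100 uM) in duplicate for 48 h in serum-free induction medium.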

[2] = read-out: Interleukin 6 (IL6), IL6 (gene 3569); test: LTEA_HepaRG_IL6: Life Technologies and Expression Analysis (LTEA) Assay for Interleukin 6 (IL6) using HepaRG (AID 2283509)
In short: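 qRT-PCR read-out of IL6 transcript, normalized to three housekeeping genes, after 48 h chemical exposure of HepaRG cells; 8-point half-log series, top 100 uM, 0.5% DMSO vehicle. Bidirectional curve fitting against DMSO baseline.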

[3] = read-out: Interleukin 6 Receptor (IL6R), IL6R (gene 3570); test: LTEA_HepaRG_IL6R: Life Technologies and Expression Analysis (LTEA) Assay for Interleukin 6 Receptor (IL6R) using HepaRG (AID 2283510)
In short: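 HepaRG, 48 h exposure, 8-pt half-log series, top 100 uM, 0.5% DMSO vehicle, duplicates. Read-out: TaqMan qRT-PCR of IL6R transcript, housekeeping-gene normalized. Gain or loss fitted relative to DMSO baseline.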

[4] = read-out: Potassium channel subfamily K member 1 (KCNK1), KCNK1 (gene 3775); test: LTEA_HepaRG_KCNK1: Life Technologies and Expression Analysis (LTEA) Assay for Potassium channel subfamily K member 1 (KCNK1) using HepaRG (AID 2283511)
In short: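 HepaRG, 48 h exposure, 8-pt half-log series top 100 uM, 0.5% DMSO vehicle, duplicates. Readout: KCNK1 transcript by qRT-PCR (Fluidigm array), housekeeping-normalized; bidirectional curve fit relative to DMSO baseline.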

[5] = read-out: JUN Transcription Factor, JUN (gene 3725); test: LTEA_HepaRG_JUN: Life Technologies and Expression Analysis (LTEA) Assay for JUN Transcription Factor using HepaRG (AID 2283513)
In short: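 HepaRG, 48 h exposure, 8-pt half-log series top 100 uM, 0.5% DMSO, duplicate. JUN mRNA by qRT-PCR (Fluidigm), housekeeping-normalized (ACTB/GAPDH/POLR2A); bidirectional curve fit vs DMSO baseline.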

[6] = read-out: Lipase C (LIPC), LIPC (gene 3990); test: LTEA_HepaRG_LIPC: Life Technologies and Expression Analysis (LTEA) Assay for Lipase C (LIPC) using HepaRG (AID 2283514)
In short: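 HepaRG, 48 h exposure, 8-pt half-log series from 100 uM in 0.5% DMSO, duplicates. Readout: LIPC mRNA by Fluidigm qRT-PCR, housekeeping-normalized (ACTB/GAPDH/POLR2A). Gain or loss fitted bidirectionally against DMSO baseline.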

[7] = read-out: Lipoprotein lipase (LPL), LPL (gene 4023); test: LTEA_HepaRG_LPL: Life Technologies and Expression Analysis (LTEA) Assay for Lipoprotein lipase (LPL) using HepaRG (AID 2283515)
In short: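 HepaRG, 48 h exposure, 8-pt half-log dilutions from 100 uM, 0.5% DMSO vehicle, duplicates; qRT-PCR (Fluidigm array) of LPL mRNA vs housekeeping genes; bidirectional curve fit relative to DMSO baseline.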

[8] = read-out: MicroRNA 122 (MIR122), gene 406906; test: LTEA_HepaRG_MIR122: Life Technologies and Expression Analysis (LTEA) Assay for MicroRNA 122 (MIR122) using HepaRG (AID 2283516); further: the transcript read is the microRNA miR-122
In short: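 qRT-PCR read-out (TaqMan, Fluidigm array), normalized to three housekeeping genes; HepaRG cells dosed 48 h at 8 concentrations up to 100 uM in 0.5% DMSO, duplicate; gain or loss fitted against DMSO baseline.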

[9] = read-out: matrix metalloproteinase-10 (MMP10), MMP10 (gene 4319); test: LTEA_HepaRG_MMP10: Life Technologies and Expression Analysis (LTEA) Assay for matrix metalloproteinase-10 (MMP10) using HepaRG (AID 2283517)
In short: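 Transcript levels come from Fluidigm qRT-PCR normalized to three housekeeping genes, with curves fitted bidirectionally against 0.5% DMSO. Human HepaRG cells were dosed for 48 hours at concentrations up to 100 uM.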

MYC, MYC (gene 4609) = test: LTEA_HepaRG_MYC: Life Technologies and Expression Analysis (LTEA) Assay for MYC using HepaRG (AID 2283518)
In short: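 MYC transcript changes, up or down relative to 0.5% DMSO, from TaqMan qRT-PCR normalized to three housekeeping genes. Human HepaRG cultures received chemicals for 48 h at eight half-log concentrations up to 100 uM, in duplicate.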

[10] = read-out: Paternally Expressed 10 (PEG10), PEG10 (gene 23089); test: LTEA_HepaRG_PEG10: Life Technologies and Expression Analysis (LTEA) Assay for Paternally Expressed 10 (PEG10) using HepaRG (AID 2283520)
In short: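 qRT-PCR read-out: PEG10 mRNA normalised to three housekeeping genes, fitted bidirectionally against 0.5% DMSO vehicle. HepaRG cells received test chemicals for 48 h in serum-free induction medium, 8 points, top 100 uM, half-log steps.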

[11] = read-out: Nuclear factor NF-kappa-B p105 subunit (Homo sapiens) (UniProt P19838); test: LTEA_HepaRG_NFKB1: Life Technologies and Expression Analysis (LTEA) Assay for Nuclear Factor Kappa B Subunit 1 (NFKB1) using HepaRG (AID 2283521);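 further: TaqMan qRT-PCR transcript normalised to ACTB GAPDH and POLR2A housekeeping genes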
In short: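 Differentiated human HepaRG cells were exposed for 48 h in serum-free induction medium to eight concentrations (top 100 uM, half-log steps, 0.5% DMSO), in duplicate. NFKB1 mRNA was measured by TaqMan qRT-PCR, normalized to ACTB/GAPDH/POLR2A, and fitted bidirectionally against DMSO.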

[12] = read-out: Protein phosphatase 2A (PPP2R4), PTPA (gene 5524); test: LTEA_HepaRG_PPP2R4: Life Technologies and Expression Analysis (LTEA) Assay for Protein phosphatase 2A (PPP2R4) using HepaRG (AID 2283522)
In short: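 HepaRG, 48 h exposure, 8-pt half-log series from 100 uM, 0.5% DMSO vehicle, duplicates. Readout: PPP2R4 mRNA, Fluidigm qRT-PCR, housekeeping-normalized. Bidirectional curve fit vs DMSO baseline.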

[13] = read-out: Phosphatase and tensin (PTEN), PTEN (gene 5728); test: LTEA_HepaRG_PTEN: Life Technologies and Expression Analysis (LTEA) Assay for Phosphatase and tensin (PTEN) using HepaRG (AID 2283523)
In short: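 HepaRG, 48 h exposure, 8-pt half-log series from 100 uM top, 0.5% DMSO vehicle, duplicates. Readout: Fluidigm qRT-PCR of PTEN transcript; housekeeping normalization (ACTB, GAPDH, POLR2A). Gain or loss fitted relative to DMSO baseline.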

[14] = read-out: solute carrier (SLC22A1), SLC22A1 (gene 6580); test: LTEA_HepaRG_SLC22A1: Life Technologies and Expression Analysis (LTEA) Assay for solute carrier (SLC22A1) using HepaRG (AID 2283524)
In short: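 qRT-PCR readout (TaqMan, Fluidigm arrays) of SLC22A1 transcript, normalized to three housekeeping genes; bidirectional curve fit relative to 0.5% DMSO vehicle. Differentiated human HepaRG cells, 48 h chemical exposure, top concentration 100 uM, half-log steps, eight points.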

[15] = read-out: Pyruvate Dehydrogenase Kinase 4 (PDK4), PDK4 (gene 5166); test: LTEA_HepaRG_PDK4: Life Technologies and Expression Analysis (LTEA) Assay for Pyruvate Dehydrogenase Kinase 4 (PDK4) using HepaRG (AID 2283525)
In short: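 HepaRG (human liver line), 48 h chemical exposure, 8-pt half-log CRC top 100 uM, 0.5% DMSO vehicle, duplicates. Readout: TaqMan qRT-PCR of PDK4 mRNA, housekeeping-normalized; gain/loss fit relative to DMSO baseline.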

[16] = read-out: NAD(P)H dehydrogenase [quinone] 1 (NQO1), NQO1 (gene 1728); test: LTEA_HepaRG_NQO1: Life Technologies and Expression Analysis (LTEA) Assay for NAD(P)H dehydrogenase [quinone] 1 (NQO1) using HepaRG (AID 2283526)
In short: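 qRT-PCR read-out (Fluidigm TaqMan), normalized to three housekeeping genes, after 48 h chemical exposure of HepaRG cells. Concentrations: eight points, top 100 uM, half-log steps, 0.5% DMSO vehicle. Gain or loss of signal fitted relative to DMSO.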

[17] = read-out: matrix metalloproteinase-3 (MMP3), MMP3 (gene 4314); test: LTEA_HepaRG_MMP3: Life Technologies and Expression Analysis (LTEA) Assay for matrix metalloproteinase-3 (MMP3) using HepaRG (AID 2283519)
In short: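 qRT-PCR read-out of MMP3 mRNA (normalised to three housekeeping genes) in HepaRG liver cells after 48 h chemical exposure; 8-point half-log series, top 100 uM, 0.5% DMSO vehicle. Bidirectional curve fitting against DMSO baseline.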

Measured: outcome

Nuclear factor NF-kappa-B p105 subunit (Homo sapiens), sequence (P19838 whole entry, looked up): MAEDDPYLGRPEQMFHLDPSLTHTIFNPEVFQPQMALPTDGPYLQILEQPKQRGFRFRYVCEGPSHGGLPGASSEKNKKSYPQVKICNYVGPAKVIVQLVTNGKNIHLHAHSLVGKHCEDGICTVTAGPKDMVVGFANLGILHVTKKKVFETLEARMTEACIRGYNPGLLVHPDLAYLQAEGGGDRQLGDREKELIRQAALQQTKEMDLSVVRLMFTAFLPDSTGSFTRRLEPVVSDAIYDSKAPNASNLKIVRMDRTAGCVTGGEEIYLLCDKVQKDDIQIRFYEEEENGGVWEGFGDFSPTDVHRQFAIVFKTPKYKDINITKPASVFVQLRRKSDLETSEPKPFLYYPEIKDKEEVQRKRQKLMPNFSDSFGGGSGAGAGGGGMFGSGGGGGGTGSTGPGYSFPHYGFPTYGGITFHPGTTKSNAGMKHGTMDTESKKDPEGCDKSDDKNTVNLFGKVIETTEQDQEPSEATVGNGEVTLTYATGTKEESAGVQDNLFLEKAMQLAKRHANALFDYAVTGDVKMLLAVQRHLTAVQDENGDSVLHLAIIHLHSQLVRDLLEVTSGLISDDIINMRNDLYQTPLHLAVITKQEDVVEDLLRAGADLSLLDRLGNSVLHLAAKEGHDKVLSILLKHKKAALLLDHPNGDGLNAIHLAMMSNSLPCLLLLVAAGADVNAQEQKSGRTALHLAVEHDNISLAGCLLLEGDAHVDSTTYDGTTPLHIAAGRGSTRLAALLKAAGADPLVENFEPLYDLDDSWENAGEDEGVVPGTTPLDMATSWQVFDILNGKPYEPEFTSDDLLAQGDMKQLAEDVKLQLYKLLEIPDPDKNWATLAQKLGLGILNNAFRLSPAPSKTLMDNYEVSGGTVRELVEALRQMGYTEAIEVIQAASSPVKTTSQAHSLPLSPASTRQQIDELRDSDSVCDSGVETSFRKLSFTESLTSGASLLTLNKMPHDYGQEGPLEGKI

CC(C)C(=O)OCC(C)(C)C(OC(=O)C(C)C)C(C)C (centres undefined)
not listed: [17]
inactive: all other assays above

Cc1cccc(C)c1N
not listed: [17]
inactive: all other assays above

Cc1cc(O)ccc1Cl
inactive: all assays above

O=C(N[C@H]1CN2CCC1CC2)c1cc2ccoc2cn1
not listed: [17]
inactive: all other assays above

— PubChem BioAssay (EPA / NIEHS)
